# PubChem BioAssay (NCATS)
# Where “and” joins values, the source holds several entries; their conditions need not be identical. Identical values can stand only once. Inconclusive results are not listed. Where a call stands in place of a potency, no number is given. Some structures have more than one record in an assay (separate samples or runs), and their calls can disagree. Calls of active or inactive are those of the source. Unless noted, calls come from the whole dose curve; as a rule, active = well fitted curve in the direction sought with a large enough effect; inconclusive = small, poorly fitted or top-dose-only effect, or another doubt; inactive = no such curve, though single readings can be large; an effect the other way counts as inactive or inconclusive.
# Assays:
# [1] = qHTS Assay for Identification of Small Molecule Antagonists for NFkB Signaling Pathway (AID 895; active = well fitted inhibition curve with a large enough effect in the signal ratio, with a control signal flat, not every such curve was filed as active; the % refers to the signal ratio; note: potency is the fitted concentration of half-maximal effect)
# How it was run: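 Beta-lactamase reporter read-out (460 and 530 nm emission ratio, 405 nm excitation, 2 hrs substrate loading RT) after 5 hr stimulation with 10 pM TNF alpha in compound-treated NFkB-bla ME-180 cells in low-serum medium.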
# [2] = Confirmation and Secondary Assay for Modulators of Hemoglobin Beta Chain Splicing at IVS2 654 locus (AID 910);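 note: HeLa cells stably carrying EGFP split by mutant beta-globin IVS2-654 intron; per-well total GFP intensity by laser scanning cytometry after 2-day treatment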
# How it was run: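 Readout: per-well total peak green fluorescence (488 nm ex, 500–520 nm em) from objects 5–250 µm, reflecting correct splicing of an EGFP-654 reporter. Compounds were applied for 2 days at 37 °C to overnight-plated HeLa EGFP-654 cells; controls were DMSO and 500 nM IVS2-654 PNA.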
# [3] = qHTS Assay for Identification of Small Molecule Agonists for Thrombopoietin (TPO) Signaling Pathway (AID 917); note: potency is the fitted concentration of half-maximal effect
# How it was run: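 Luciferase reporter (Glycoprotein IIb promoter) in IL-3-deprived Ba/F3 cells carrying human TPO receptor; compounds co-added with 26 pM TPO, incubated 24 h, 37 C. Steadylite luminescence measured after 10 min.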
# [4] = Confirmation and Secondary Assay for Modulators of Hemoglobin Beta Chain Splicing at IVS2 705 locus (AID 930);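 note: HeLa cells stably expressing the EGFP-705 splicing reporter; GFP fluorescence per well restored by corrected splicing of the IVS2-705 intron in EGFP; series mostly up to about 46 µM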
# How it was run: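 Stable HeLa line with EGFP disrupted by mutant beta-globin intron 2 (705). Overnight attachment, then 2 days of compound at 37C, 5% CO2. Signal: peak GFP intensity summed over objects 5-250 µm.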
# [5] = target: Muscarinic acetylcholine receptor M1 (Rattus norvegicus) (UniProt P08482); test: qHTS Assay for Antagonists of Acetylcholine Muscarinic M1 Receptor: Kinetic Measurement of Intracellular Calcium Response (AID 943);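 note: Fluo-4 calcium signal as peak divided by basal fluorescence over 4 min; series mostly up to about 35 µM; nearly all actives have a fitted effect of over 75% in size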
# Chain of Muscarinic acetylcholine receptor M1 (Rattus norvegicus) (P08482 whole entry, looked up): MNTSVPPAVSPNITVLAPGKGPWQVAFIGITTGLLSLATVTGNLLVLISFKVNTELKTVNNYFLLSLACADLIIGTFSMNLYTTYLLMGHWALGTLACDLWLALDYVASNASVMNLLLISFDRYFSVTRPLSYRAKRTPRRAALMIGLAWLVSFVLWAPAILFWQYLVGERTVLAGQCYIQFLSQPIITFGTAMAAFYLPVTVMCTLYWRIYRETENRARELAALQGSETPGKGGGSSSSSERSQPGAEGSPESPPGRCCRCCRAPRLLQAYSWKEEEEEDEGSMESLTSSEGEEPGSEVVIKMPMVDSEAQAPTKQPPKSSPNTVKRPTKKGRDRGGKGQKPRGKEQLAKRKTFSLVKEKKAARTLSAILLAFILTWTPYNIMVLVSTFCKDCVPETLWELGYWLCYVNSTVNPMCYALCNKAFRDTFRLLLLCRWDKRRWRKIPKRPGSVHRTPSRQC
# How it was run: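 Antagonism measured as reduction of carbachol-evoked (EC80, 100 nM final) calcium flux in rat M1-CHO cells after 10 min compound exposure. Fluo-4 signal read kinetically; ratio of maximal to basal fluorescence.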
# [6] = target: Cytochrome P450 2C19 (Homo sapiens) (UniProt P33261); test: qHTS Assay for Inhibitors and Substrates of Cytochrome P450 2C19 (AID 899); note: nearly all actives have a fitted effect of over 60% in size; note: potency is the fitted concentration of half-maximal effect
# Chain of Cytochrome P450 2C19 (Homo sapiens) (P33261 whole entry, looked up): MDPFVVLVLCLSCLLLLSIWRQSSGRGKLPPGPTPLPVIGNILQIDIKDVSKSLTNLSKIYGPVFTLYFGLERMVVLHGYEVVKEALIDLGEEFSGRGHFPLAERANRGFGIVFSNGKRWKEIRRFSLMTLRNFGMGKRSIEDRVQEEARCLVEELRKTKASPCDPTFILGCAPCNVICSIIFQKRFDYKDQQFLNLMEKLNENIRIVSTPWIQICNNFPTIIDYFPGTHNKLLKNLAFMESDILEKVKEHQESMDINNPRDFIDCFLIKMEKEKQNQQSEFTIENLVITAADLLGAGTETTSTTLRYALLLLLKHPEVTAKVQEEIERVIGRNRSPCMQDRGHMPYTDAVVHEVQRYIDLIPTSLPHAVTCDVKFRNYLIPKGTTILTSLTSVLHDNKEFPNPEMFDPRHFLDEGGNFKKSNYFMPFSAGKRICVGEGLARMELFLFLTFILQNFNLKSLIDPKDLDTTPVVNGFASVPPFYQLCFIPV
# How it was run: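 5nM enzyme + 10uM Luciferin-H EGE (=KM), 50mM KPO4; cpd pin-transferred, 10 min 37C; NADPH regen, 60 min 37C; stopped w/ luciferin detection reagent, 20 min; luminescence. Normalized to 57uM ketoconazole (AC100).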
# [7] = target: Muscarinic acetylcholine receptor M1 (Rattus norvegicus) (UniProt P08482); test: qHTS Assay for Antagonists of Acetylcholine Muscarinic M1 Receptor: Measurement of IP-One Response (AID 944); note: nearly all actives have a fitted effect of over 75% in size
# How it was run: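 IP1 accumulation measured via TR-FRET between d2-IP1 and Eu-cryptate anti-IP1 antibody after carbachol (200 nM, EC80) stimulation for 30 min; rat M1-transfected CHO cells received compound 10 min before agonist.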
# [8] = qHTS Assay for Identification of Small Molecule Agonists for Hypoxia Response Element Signaling Pathway (AID 914; active = well fitted activation curve with a large enough effect in the signal ratio, with a control signal flat, not every such curve was filed as active; the % refers to the signal ratio); conditions: ME-180 (cervical carcinoma) HRE-bla reporter, beta-lactamase ratio, CoCl2, 17 h; activation: stronger effect = higher value
# How it was run: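 Reporter activity (beta-lactamase, CCF4 460nm/530nm ratio) in HRE-bla ME-180 cells is recorded after 17 h compound exposure with EC50 CoCl2 at 37 degrees Celsius. AC50 values come from titration data.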
# [9] = Cell Viability - LYMP2-001 (AID 921); note: series mostly up to about 92 µM; nearly all actives have a fitted effect of over 70% in size
# How it was run: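 Cellular ATP loss read by luciferase luminescence after 24 h compound exposure at 37 C in complete medium. LYMP2-001 lymphoblastoid cells, 2500/well; qHTS concentration-response data fitted with Hill equation for AC50.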
# [10] = qHTS Assay for Identification of Small Molecule Antagonists for Thrombopoietin (TPO) Signaling Pathway (AID 918); conditions: TPO-dependent cell signaling reporter, antagonist mode; note: potency is the fitted concentration of half-maximal effect; nearly all actives have a fitted effect of over 60% in size
# How it was run: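 Inhibition read as reduced luciferase luminescence after 24 h at 37 C in IL-3-deprived Ba/F3 cells carrying human TPO receptor and GPIIb-promoter reporter, stimulated with 26 pM TPO (final, its EC50) alongside compound.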
smiles,measurement,setting,value
CCSC(=N)N,Potency,[1],inactive
same,Potency,[2],inactive
same,Potency,[3],inactive
same,outcome,[4],inactive
same,Potency,[5],inactive
CC(=O)NCCc1c[nH]c2ccc(O)cc12,Potency,[1],inactive
same,Potency,[2],inactive
same,Potency,[3],inactive
same,outcome,[4],inactive
same,Potency,[5],inactive
NC1(C(=O)O)CCCCC1,Potency,[1],inactive
same,Potency,[6],inactive
same,Potency,[3],inactive
same,Potency,[7],inactive
COc1ccccc1N1CCN(CCCNc2c(C)c(=O)n(C)c(=O)n2C)CC1,Potency,[1],inactive
same,Potency,[3],inactive
CC[C@H](NC(=O)c1c(C)c(-c2ccccc2)nc2ccccc12)c1ccccc1,Potency,[1],12.6 µM (active)
same,Potency,[6],25.1 µM (active)
same,Potency,[3],inactive
O=C(O)c1cc(=O)cc(C(=O)O)[nH]1,Potency,[1],3.55 µM (active)
same,Potency,[3],inactive
NC1(C(=O)O)CC1,Potency,[1],inactive
same,Potency,[2],inactive
same,activation,[8],-20.7% (inactive)
same,Potency,[3],inactive
same,outcome,[4],inactive
same,Potency,[7],inactive
O=[N+]([O-])c1cccc2cn[nH]c12,Potency,[1],inactive
same,Potency,[6],inactive
same,Potency,[2],inactive
same,Potency,[3],inactive
same,outcome,[4],inactive
NC(=O)c1ccccc1,Potency,[1],inactive
same,Potency,[6],inactive
same,Potency,[3],inactive
same,outcome,[9],inactive
same,Potency,[5],inactive
same,Potency,[7],inactive
CCCCCCN(CCCCCC)C(=O)Cc1c(-c2ccc(F)cc2)[nH]c2ccccc12,Potency,[1],inactive
same,Potency,[6],3.98 µM (active)
NC/C=C\C(=O)O,Potency,[1],inactive
same,Potency,[6],inactive
same,Potency,[2],inactive
same,Potency,[3],inactive
same,outcome,[4],inactive
same,Potency,[5],inactive
same,Potency,[7],inactive
N[C@H](C(=O)O)c1cc(O)cc(O)c1,Potency,[1],inactive
same,Potency,[6],inactive
same,Potency,[3],inactive
same,Potency,[5],inactive
O=C(O)C1=CC(=C(c2ccc(O)c(C(=O)O)c2)c2ccc(O)c(C(=O)O)c2)C=CC1=O,Potency,[1],inactive
same,Potency,[2],inactive
same,outcome,[4],inactive
same,Potency,[5],inactive
CSC(=N)N,Potency,[1],inactive
same,Potency,[6],0.631 µM (active)
same,Potency,[3],inactive
same,Potency,[5],inactive
NC(=Nc1ccccc1)NC(=O)c1nc(Cl)c(N)nc1N,Potency,[1],7.94 µM (active)
same,Potency,[3],2.51 µM (active)
CC[N+](CC)(CC)CC(=O)Nc1c(C)cccc1C,Potency,[1],inactive
same,Potency,[3],inactive
Cc1nc2c(OCc3ccccc3)cccn2c1CC#N,Potency,[1],inactive
same,Potency,[6],inactive
same,Potency,[3],inactive
same,Potency,[7],inactive
O=c1onc2cnc3ccccc3n12,Potency,[1],5.62 µM (active)
same,Potency,[6],inactive
same,Potency,[3],inactive
O=C(O)c1cccnc1C(=O)O,Potency,[1],inactive
same,Potency,[6],inactive
same,Potency,[2],inactive
same,Potency,[3],inactive
same,outcome,[4],inactive
same,Potency,[5],inactive
same,Potency,[7],inactive
CCN1C(=O)C=CC1=O,Potency,[1],inactive
same,activation,[8],23.4% (inactive)
same,Potency,[10],1.58 µM (active)
same,Potency,[5],inactive
same,Potency,[7],inactive
Cc1nc(N=Nc2ccc(C(=O)O)cc2)c(COP(=O)(O)O)c(C=O)c1O,Potency,[1],inactive
same,Potency,[6],inactive
same,Potency,[3],inactive
same,Potency,[5],inactive
Cn1c(=O)[nH]c2ncn(C)c2c1=O,Potency,[1],inactive
same,Potency,[2],inactive
same,Potency,[3],inactive
same,outcome,[4],inactive
same,Potency,[5],inactive
same,Potency,[7],inactive
NCCCNCCCCNCCCN,Potency,[1],inactive
same,Potency,[6],inactive and 7.94 µM (active)
same,Potency,[7],inactive
CNc1cc(NS(=O)(=O)c2ccc(N)cc2)nc(NC)n1,Potency,[1],inactive
same,Potency,[6],inactive
same,Potency,[3],inactive
same,Potency,[5],inactive
CCCn1c(=O)c2[nH]c(C3CCCC3)nc2n(CCC)c1=O,Potency,[1],inactive
same,Potency,[6],inactive
same,Potency,[2],inactive
same,Potency,[3],inactive
same,outcome,[4],inactive
same,Potency,[7],inactive
NCCS(=O)O,Potency,[1],inactive
same,Potency,[6],inactive
same,Potency,[3],inactive
same,Potency,[5],inactive
CC(=O)C(C)=O,Potency,[1],inactive
same,Potency,[6],inactive
same,outcome,[9],inactive
[Li+],Potency,[1],inactive
same,activation,[8],9.95% (inactive)
same,Potency,[3],inactive
same,Potency,[7],inactive
C/C(=C\c1ccc(C(=O)O)cc1)c1ccc2c(c1)C(C)(C)CCC2(C)C,Potency,[1],10 µM (active)
same,activation,[8],-65.3% (inactive)
O=C(O)C1=CCNCC1,Potency,[1],inactive
same,Potency,[2],inactive
same,Potency,[3],inactive
same,outcome,[4],inactive
same,Potency,[5],inactive
same,Potency,[7],inactive
CCCC(=O)NCCc1c2n(c3ccc(OC)cc13)CCCc1ccccc1-2,Potency,[1],inactive
CN[C@H](CC(=O)O)C(=O)O,Potency,[1],inactive
same,Potency,[6],inactive
same,Potency,[3],inactive
O=C(O)C1=CCCNC1,Potency,[1],inactive
same,Potency,[2],inactive
same,Potency,[3],inactive
same,outcome,[4],inactive
same,Potency,[5],inactive
same,Potency,[7],inactive
Nc1ccc(-c2ccc3ccccc3n2)cc1,Potency,[1],inactive
same,Potency,[7],inactive
c1ccc2nc(C3=NCCN3)ccc2c1,Potency,[1],inactive
same,Potency,[3],inactive
O=C(O)C1=CCCN(CCON=C(c2ccccc2)c2ccccc2)C1,Potency,[1],inactive
same,Potency,[3],inactive
same,Potency,[7],inactive
Cc1nc(N=Nc2cc(S(=O)(=O)O)c3cc([N+](=O)[O-])cc(S(=O)(=O)O)c3c2)c(COP(=O)(O)O)c(C=O)c1O,Potency,[1],inactive
same,Potency,[7],inactive
CCN(c1nc(N)c(C(=O)N=C(N)N)nc1Cl)C(C)C,Potency,[1],inactive
same,Potency,[7],inactive
C[N+](C)(C)CC=O,Potency,[1],inactive
same,Potency,[3],inactive
COc1ccc(-c2ccc(N)[n+](CCCC(=O)O)n2)cc1,Potency,[1],inactive
same,Potency,[3],inactive
same,Potency,[5],inactive
same,Potency,[7],inactive
